Reference: PubChem BioAssay (Tox21)
Inconclusive results are not listed. Activity calls are given as the source filed them. Unless noted, calls follow the shape of the dose curve; as a rule, active = well fitted curve in the direction sought with a large enough effect in the repeat runs; inconclusive = weak or mixed curves; inactive = no such curve, though single readings can be large; an effect the other way counts as inactive or inconclusive.

Columns and labels:
[1] = qHTS assay to identify small molecule antagonists of the TGF-beta/Smad signaling pathway - cell viability counter screen (AID 1346824); also: nearly all actives have a fitted effect of over 50% in size
Summary of the method: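 Cytotoxicity counter-screen run in the same wells as the beta-lactamase Smad reporter read: CellTiter-Glo luminescence after 30 min at room temperature. HEK 293T SBE-bla cells had 5 hr compound exposure at 37 C with TGF-beta1 (0.25 ng/mL stock).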

[2] = qHTS assay to identify small molecule agonists of the TGF-beta/Smad signaling pathway (AID 1346859; active = well fitted activation curve with a large enough effect in the signal ratio in the repeat runs, not every such curve was filed as active; the % refers to the signal ratio; also: series mostly up to about 77 µM)
Summary of the method: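 Each well held 4,000 SBE-bla HEK 293T cells incubated overnight before compound addition; 5 hr later the cleavable FRET substrate went on for 2 hr at room temperature, and fluorescence was read at two emissions.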

[3] = target: Thyrotropin-releasing hormone receptor (Homo sapiens) (UniProt P34981); assay: qHTS assay to identify small molecule antagonists of the thyrotropin-releasing hormone receptor (TRHR) signaling pathway (AID 1346877; active = well fitted inhibition curve with a large enough effect in the repeat runs, not every such curve was filed as active; also: series mostly up to about 51 µM)
Summary of the method: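 Antagonism is measured as suppression of the calcium response to 1 nM TRH in TRHR-HEK293 cells that have been dye-loaded for 2 h at 37 °C after overnight plating. Each compound is tested at 15 concentrations in triplicate.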

[4] = target: Thyrotropin-releasing hormone receptor (Homo sapiens) (UniProt P34981); assay: qHTS assay to identify small molecule agonists of the thyrotropin-releasing hormone receptor (TRHR) signaling pathway (AID 1346891; calls by dose curve; also: series mostly up to about 58 µM)
Summary of the method: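 Screening of agonists relied on calcium signalling in HEK293 cells expressing human TRHR: dye loading 2 h at 37 °C preceded compound addition and a 3-min fluorescence time course.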

[5] = Human pregnane X receptor (PXR) small molecule agonists, qHTS cell viability counter screen (AID 1346977); also: nearly all actives have a fitted effect of over 50% in size
Summary of the method: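 Tox21 qHTS format; PXR-Luc HepG2, 2,000/well, charcoal-stripped FBS 5%. Cpd exposure 24hr. Read: CellTiter-Fluor fluorescence, multiplexed with luciferase.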

[6] = Caspase-3/7 induction in HepG2 cells by small molecules, qHTS assay (AID 1346978); also: nearly all actives have a fitted effect of over 15% in size
Summary of the method: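 Caspase-3/7 induction was measured by Caspase-Glo 3/7 luminescence (30 min, room temperature) after a 17 hr compound exposure of wild-type HepG2 cells seeded at 2,000 per well and pre-incubated 5 hr.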

[7] = Caspase-3/7 induction in CHO-K1 cells by small molecules, qHTS cell viability counter screen (AID 1346979); also: nearly all actives have a fitted effect of over 35% in size
Summary of the method: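 CellTiter-Fluor viability check, qHTS format: wild-type CHO-K1, 16hr compound treatment, 1hr reagent incubation, fluorescence read.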

[8] = Caspase-3/7 induction in CHO-K1 cells by small molecules, qHTS assay (AID 1346980); also: nearly all actives have a fitted effect of over 15% in size
Summary of the method: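 Luminescent Caspase-Glo 3/7 read (30min, room temperature) quantified apoptosis induction. Cells were wild-type CHO-K1, treated with compound for 17hr at 37 C and 5% CO2.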

[9] = Caspase-3/7 induction in HepG2 cells by small molecules, qHTS cell viability counter screen (AID 1346981); also: series mostly up to about 92 µM; nearly all actives have a fitted effect of over 30% in size
Summary of the method: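 Cell viability is measured as a cytotoxicity counter screen alongside the Caspase-Glo 3/7 readout in identical wells. Wild-type HepG2 cells are treated with test compounds for 16 hr at 37 C before CellTiter-Fluor addition and a 1-hr incubation.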

[10] = target: Nuclear receptor subfamily 1 group I member 2 (Homo sapiens) (UniProt O75469); assay: Human pregnane X receptor (PXR) small molecule agonists, qHTS assay (AID 1346982); also: nearly all actives have a fitted effect of over 35% in size; also: potency is read from the fitted curve at half-maximal effect
Summary of the method: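 Cells: HepG2 stably carrying PXR-Luc. Medium held 5% charcoal-stripped FBS. Compounds in DMSO added after 5 hr plating, incubated 24 hr, then luminescence quantified with ONE-Glo.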

[11] = target: Cytochrome P450 2D6 (Homo sapiens) (UniProt P10635); assay: Cytochrome P450 Family 2 Subfamily D Member 6 (CYP2D6) small molecule antagonists: luciferase reporter qHTS assay (AID 1671196); also: nearly all actives have a fitted effect of over 50% in size; also: potency is read from the fitted curve at half-maximal effect; as to activity change, negative = inhibition: series mostly up to about 120 µM
Summary of the method: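 Enzyme and proluciferin substrate were first combined with test chemical for 10 min at room temperature. Adding NADPH regeneration solution started a 1 h reaction, stopped with luciferin detection reagent and read by luminescence 20 min later.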

[12] = target: Cytochrome P450 2C19 (Homo sapiens) (UniProt P33261); assay: Cytochrome P450 Family 2 Subfamily C Member 19 (CYP2C19) small molecule antagonists: luciferase reporter qHTS assay (AID 1671197); also: nearly all actives have a fitted effect of over 65% in size; also: potency is read from the fitted curve at half-maximal effect; as to activity change, negative = inhibition: series mostly up to about 120 µM
Summary of the method: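 Inhibition of CYP2C19 was scored from loss of luminescence in a P450-Glo proluciferin substrate assay, NADPH-started and run 1 h at 37C, with ketoconazole as positive control.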

[13] = target: Cytochrome P450 2C9 (Homo sapiens) (UniProt P11712); assay: Cytochrome P450 Family 2 Subfamily C Member 9 (CYP2C9) small molecule antagonists: luciferase reporter qHTS assay (AID 1671198); also: nearly all actives have a fitted effect of over 50% in size; also: potency is read from the fitted curve at half-maximal effect; as to activity change, negative = inhibition: series mostly up to about 120 µM
Summary of the method: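 Enzyme-substrate mix preincubated with compound 10 min at room temperature; reaction started with NADPH regeneration solution, 1 h 37C. Luminescent luciferin product read after 20 min detection reagent.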

[14] = target: Cytochrome P450 1A2 (Homo sapiens) (UniProt P05177); assay: Cytochrome P450 Family 1 Subfamily A Member 2 (CYP1A2) small molecule antagonists: luciferase reporter qHTS assay (AID 1671199); also: nearly all actives have a fitted effect of over 50% in size; also: potency is read from the fitted curve at half-maximal effect; as to activity change, negative = inhibition: series mostly up to about 120 µM
Summary of the method: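 Compounds were incubated with CYP1A2 and a luminogenic proluciferin substrate for 10 min at room temperature before the reaction was started with NADPH regeneration solution. After 1 h, detection reagent was added and light output, proportional to CYP activity, was recorded.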

[15] = target: Cytochrome P450 3A4 (Homo sapiens) (UniProt P08684); assay: Cytochrome P450 Family 3 Subfamily A Member 4 (CYP3A4) small molecule antagonists: luciferase reporter qHTS assay (AID 1671201); also: nearly all actives have a fitted effect of over 50% in size; also: potency is read from the fitted curve at half-maximal effect; as to activity change, negative = inhibition: series mostly up to about 120 µM
Summary of the method: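 Proluciferin-to-luciferin conversion by CYP3A4, NADPH-regenerated, 1 h RT; luminescence read as RLU. Ketoconazole as control.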

[16] = qHTS assay to identify small molecule agonists of the TGF-beta/Smad signaling pathway - cell viability counter screen (AID 1346829); also: top concentration of the series differs between compounds; nearly all actives have a fitted effect of over 45% in size
Summary of the method: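 After overnight seating at 37 C and 5% CO2, reporter cells got compounds for 5 hr and FRET substrate for 2 hr; cell viability then came from CellTiter-Glo luminescence.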

[17] = target: Voltage-gated inwardly rectifying potassium channel KCNH2 (Homo sapiens) (UniProt Q12809); assay: Human Ether-a-go-go-Related Gene (hERG) channel small molecule antagonists: fluorescence cell-based qHTS assay (AID 1671200)
Summary of the method: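 Kinetic two-minute fluorescence traces, sampled at 1 s, were collected following thallium stimulus of U2OS cells (1000 per well) that had been cultured overnight at 37 C and loaded with FluxOR II.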

[18] = target: Nuclear receptor subfamily 1 group I member 2 (Rattus norvegicus) (UniProt Q9R1A7); assay: Rat pregnane X receptor (rPXR) activation by small molecules, qHTS assay (AID 1346983); conditions: rPXR luciferase reporter cells, One-Glo luminescence, 24 h; hits give high values; also: nearly all actives have a fitted effect of over 20% in size
Summary of the method: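 Luminescent readout (One-Glo luciferase, 30 min room temperature) followed 24 hr compound treatment at 37 C of rPXR cells plated 2,000 per well and preincubated 5hr; qHTS format with compounds delivered in DMSO.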

[19] = target: Nuclear receptor subfamily 1 group I member 2 (Homo sapiens) (UniProt O75469); assay: CYP3A4 induction through human pregnane X receptor (PXR) by small molecules, qHTS assay (AID 1346984); also: nearly all actives have a fitted effect of over 40% in size
Summary of the method: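 Quantitative HTS in DPX-2 cells, i.e. HepG2 transfected with PXR response element and CYP3A4-promoter luciferase. Compounds in DMSO incubated 24hr at 37C; then P450-Glo CYP3A4 substrate, 3uM final, 3hr; One-Glo luminescence.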
% is scaled to controls: 0 for no effect and ±100 for the full control effect.

Nuclear receptor subfamily 1 group I member 2 (Homo sapiens), sequence (O75469 whole entry, looked up): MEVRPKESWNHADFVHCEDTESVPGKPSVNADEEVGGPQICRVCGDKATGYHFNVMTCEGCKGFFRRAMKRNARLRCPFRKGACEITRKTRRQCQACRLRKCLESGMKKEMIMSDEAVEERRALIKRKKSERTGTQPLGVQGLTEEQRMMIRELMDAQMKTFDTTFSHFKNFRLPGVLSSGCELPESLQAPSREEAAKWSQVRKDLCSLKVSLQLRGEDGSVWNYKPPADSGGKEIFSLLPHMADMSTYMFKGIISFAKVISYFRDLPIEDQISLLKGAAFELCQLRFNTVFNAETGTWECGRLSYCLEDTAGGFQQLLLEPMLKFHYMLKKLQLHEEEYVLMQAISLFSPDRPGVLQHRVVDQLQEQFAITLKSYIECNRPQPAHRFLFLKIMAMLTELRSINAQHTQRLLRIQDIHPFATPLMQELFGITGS
Cytochrome P450 1A2 (Homo sapiens), sequence (P05177 whole entry, looked up): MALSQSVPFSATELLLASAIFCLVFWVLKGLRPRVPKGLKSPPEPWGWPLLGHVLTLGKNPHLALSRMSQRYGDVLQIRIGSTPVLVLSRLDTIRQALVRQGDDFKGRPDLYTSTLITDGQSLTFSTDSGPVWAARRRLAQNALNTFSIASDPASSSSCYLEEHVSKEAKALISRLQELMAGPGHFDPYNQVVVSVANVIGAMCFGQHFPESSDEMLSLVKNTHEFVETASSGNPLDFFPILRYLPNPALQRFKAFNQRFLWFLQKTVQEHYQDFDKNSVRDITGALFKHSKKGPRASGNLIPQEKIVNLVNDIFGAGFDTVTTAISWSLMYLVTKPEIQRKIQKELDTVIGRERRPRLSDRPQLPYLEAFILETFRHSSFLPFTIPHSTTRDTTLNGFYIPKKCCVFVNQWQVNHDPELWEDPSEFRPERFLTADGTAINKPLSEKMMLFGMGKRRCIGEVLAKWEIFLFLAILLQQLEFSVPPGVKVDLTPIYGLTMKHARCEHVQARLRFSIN
Thyrotropin-releasing hormone receptor (Homo sapiens), sequence (P34981 whole entry, looked up): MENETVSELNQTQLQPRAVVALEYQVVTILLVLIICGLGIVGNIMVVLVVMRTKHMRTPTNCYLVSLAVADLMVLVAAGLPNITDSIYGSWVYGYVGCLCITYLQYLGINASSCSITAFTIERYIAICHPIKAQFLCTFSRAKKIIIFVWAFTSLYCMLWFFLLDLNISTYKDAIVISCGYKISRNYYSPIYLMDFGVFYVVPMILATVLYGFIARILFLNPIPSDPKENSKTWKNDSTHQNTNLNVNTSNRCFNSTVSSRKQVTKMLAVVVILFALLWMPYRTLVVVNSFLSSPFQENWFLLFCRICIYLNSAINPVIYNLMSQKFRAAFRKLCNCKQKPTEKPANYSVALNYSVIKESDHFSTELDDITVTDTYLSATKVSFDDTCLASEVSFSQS
Cytochrome P450 3A4 (Homo sapiens), sequence (P08684 whole entry, looked up): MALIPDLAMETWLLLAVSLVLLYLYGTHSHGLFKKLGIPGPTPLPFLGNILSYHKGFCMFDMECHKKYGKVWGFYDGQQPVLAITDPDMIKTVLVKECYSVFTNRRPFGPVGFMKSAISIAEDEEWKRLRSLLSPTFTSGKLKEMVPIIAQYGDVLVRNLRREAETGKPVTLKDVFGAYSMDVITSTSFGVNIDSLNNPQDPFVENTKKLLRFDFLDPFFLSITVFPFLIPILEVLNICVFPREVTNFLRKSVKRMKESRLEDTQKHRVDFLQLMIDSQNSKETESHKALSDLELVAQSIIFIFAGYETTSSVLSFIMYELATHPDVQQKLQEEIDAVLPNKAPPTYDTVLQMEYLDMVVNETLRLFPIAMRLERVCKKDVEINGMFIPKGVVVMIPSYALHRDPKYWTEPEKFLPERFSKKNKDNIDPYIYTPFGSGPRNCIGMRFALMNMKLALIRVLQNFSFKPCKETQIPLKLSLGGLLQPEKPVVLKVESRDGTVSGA
Cytochrome P450 2C9 (Homo sapiens), sequence (P11712 whole entry, looked up): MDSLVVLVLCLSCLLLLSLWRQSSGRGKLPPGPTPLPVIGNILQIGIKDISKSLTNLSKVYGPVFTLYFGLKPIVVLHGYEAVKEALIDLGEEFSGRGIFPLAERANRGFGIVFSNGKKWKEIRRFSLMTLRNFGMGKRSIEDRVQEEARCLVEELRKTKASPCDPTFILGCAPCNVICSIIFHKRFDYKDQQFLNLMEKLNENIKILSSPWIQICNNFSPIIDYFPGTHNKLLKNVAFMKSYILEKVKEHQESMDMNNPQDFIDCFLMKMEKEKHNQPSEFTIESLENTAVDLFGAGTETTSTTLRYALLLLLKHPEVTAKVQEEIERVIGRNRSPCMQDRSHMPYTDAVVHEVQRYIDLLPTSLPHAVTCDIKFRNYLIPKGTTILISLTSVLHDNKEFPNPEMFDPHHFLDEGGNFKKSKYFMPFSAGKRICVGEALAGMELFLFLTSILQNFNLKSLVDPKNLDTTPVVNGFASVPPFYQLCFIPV
Cytochrome P450 2D6 (Homo sapiens), sequence (P10635 whole entry, looked up): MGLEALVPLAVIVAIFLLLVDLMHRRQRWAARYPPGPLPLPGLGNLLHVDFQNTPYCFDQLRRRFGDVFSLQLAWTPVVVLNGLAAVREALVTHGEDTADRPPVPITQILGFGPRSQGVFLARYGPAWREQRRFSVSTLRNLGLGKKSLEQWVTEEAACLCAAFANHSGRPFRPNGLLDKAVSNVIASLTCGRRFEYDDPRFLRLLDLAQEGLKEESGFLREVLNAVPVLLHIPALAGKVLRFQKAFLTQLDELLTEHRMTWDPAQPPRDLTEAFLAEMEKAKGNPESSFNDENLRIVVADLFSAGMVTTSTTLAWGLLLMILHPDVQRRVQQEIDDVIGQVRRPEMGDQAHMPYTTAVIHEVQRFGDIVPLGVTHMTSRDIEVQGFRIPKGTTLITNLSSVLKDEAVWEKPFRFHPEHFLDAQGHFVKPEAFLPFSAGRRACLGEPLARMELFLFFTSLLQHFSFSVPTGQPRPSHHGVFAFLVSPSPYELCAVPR
Voltage-gated inwardly rectifying potassium channel KCNH2 (Homo sapiens), sequence (Q12809 whole entry, looked up): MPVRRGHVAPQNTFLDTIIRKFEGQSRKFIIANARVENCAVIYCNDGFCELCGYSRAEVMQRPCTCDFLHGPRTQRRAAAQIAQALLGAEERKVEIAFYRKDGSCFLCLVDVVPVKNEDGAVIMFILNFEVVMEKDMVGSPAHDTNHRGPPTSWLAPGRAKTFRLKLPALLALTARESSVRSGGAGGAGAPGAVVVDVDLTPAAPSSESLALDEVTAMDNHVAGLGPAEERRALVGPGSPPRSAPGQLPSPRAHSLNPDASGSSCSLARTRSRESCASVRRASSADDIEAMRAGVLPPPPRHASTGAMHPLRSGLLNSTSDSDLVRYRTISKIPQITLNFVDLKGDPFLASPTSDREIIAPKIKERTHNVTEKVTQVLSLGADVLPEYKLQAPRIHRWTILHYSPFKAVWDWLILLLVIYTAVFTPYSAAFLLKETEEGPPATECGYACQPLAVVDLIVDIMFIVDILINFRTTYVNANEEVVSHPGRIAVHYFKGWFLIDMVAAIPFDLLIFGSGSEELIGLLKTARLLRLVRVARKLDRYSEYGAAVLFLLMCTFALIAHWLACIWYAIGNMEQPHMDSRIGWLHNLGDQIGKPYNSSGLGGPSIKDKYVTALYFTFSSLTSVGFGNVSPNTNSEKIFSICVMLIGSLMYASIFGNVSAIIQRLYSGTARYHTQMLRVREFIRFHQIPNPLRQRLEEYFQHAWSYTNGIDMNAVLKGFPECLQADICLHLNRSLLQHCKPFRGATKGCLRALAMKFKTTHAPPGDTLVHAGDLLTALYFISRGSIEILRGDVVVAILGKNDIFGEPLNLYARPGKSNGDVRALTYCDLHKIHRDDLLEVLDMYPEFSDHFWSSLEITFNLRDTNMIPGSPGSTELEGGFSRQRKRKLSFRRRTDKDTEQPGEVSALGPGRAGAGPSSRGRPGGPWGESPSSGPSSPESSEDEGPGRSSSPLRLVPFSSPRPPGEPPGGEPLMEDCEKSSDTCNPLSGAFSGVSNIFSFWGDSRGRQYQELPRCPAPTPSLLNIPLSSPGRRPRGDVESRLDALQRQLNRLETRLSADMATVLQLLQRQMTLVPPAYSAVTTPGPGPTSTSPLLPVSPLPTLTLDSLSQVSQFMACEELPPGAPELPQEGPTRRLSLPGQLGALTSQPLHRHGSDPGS
Cytochrome P450 2C19 (Homo sapiens), sequence (P33261 whole entry, looked up): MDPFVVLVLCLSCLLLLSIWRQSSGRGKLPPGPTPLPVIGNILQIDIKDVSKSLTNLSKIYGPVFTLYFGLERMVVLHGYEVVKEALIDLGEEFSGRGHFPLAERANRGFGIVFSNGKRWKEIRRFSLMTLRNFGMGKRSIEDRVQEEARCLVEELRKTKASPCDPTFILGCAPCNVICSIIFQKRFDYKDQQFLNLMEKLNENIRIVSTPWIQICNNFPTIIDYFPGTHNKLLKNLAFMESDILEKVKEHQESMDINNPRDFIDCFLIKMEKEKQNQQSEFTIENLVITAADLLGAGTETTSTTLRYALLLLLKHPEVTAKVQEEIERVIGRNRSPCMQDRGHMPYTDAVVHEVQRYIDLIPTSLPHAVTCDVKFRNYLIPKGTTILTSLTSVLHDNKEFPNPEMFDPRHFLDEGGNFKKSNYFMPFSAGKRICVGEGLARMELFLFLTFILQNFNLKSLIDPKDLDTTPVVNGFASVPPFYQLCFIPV
Nuclear receptor subfamily 1 group I member 2 (Rattus norvegicus), sequence (Q9R1A7 whole entry, looked up): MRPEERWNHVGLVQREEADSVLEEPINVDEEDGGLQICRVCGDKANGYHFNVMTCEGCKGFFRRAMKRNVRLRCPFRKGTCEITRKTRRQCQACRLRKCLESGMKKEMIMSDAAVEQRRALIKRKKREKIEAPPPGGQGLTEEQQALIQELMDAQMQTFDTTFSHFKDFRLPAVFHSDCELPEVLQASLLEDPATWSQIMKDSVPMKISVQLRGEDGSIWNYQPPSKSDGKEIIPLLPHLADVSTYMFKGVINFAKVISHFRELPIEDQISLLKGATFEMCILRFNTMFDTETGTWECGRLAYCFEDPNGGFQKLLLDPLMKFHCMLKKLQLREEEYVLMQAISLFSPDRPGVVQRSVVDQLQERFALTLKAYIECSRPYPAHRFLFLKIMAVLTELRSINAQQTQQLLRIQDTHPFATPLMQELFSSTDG

O=C1c2ccccc2C(=O)c2cc(Cl)ccc21
inactive: viability change, negative = cytotoxic [1] -4.61% [at 6.97 µM] | activation [2] 1.62% [at 6.97 µM] | activity, negative = inhibition [3] -0.75% [at 4.65 µM] | activation [4] 0.0495% [at 5.23 µM] | activity change, negative = cytotoxicity [5] -0.0384% [at 8.39 µM] | caspase activation [6] -1.72% [at 8.39 µM] | activity change, negative = cytotoxicity [7] 9.78% [at 8.39 µM] | caspase-3/7 activation [8] -0.328% [at 8.39 µM] | activity change, negative = cytotoxicity [9] 3.18% [at 8.39 µM] | activation [10] 8.25% [at 8.39 µM] | activity change, negative = inhibition [11] -1.33% [at 10.5 µM] | activity change, negative = inhibition [12] -15.8% [at 10.5 µM] | activity change, negative = inhibition [13] -13.1% [at 10.5 µM] | activity change, negative = inhibition [15] 5.17% [at 10.5 µM]
active: Potency [14] 0.138 µM

Cc1cc(C)c(C(=O)O)c(C)c1
inactive: outcome [1] | outcome [16] | outcome [3] | outcome [4] | outcome [5] | outcome [6] | Potency [7] | outcome [9] | Potency [10] | Potency [11] | Potency [12] | Potency [13] | Potency [17] | Potency [15]
active: Potency [14] 39.9 µM

C=CC(=O)CCCCC
inactive: outcome [1] | outcome [16] | outcome [5] | outcome [6] | Potency [7] | outcome [8] | outcome [9] | Potency [10] | Potency [12] | Potency [13] | Potency [14] | Potency [17] | Potency [15]

CCC(C(=O)OCCN1CCOC(c2ccccc2)C1C)c1ccccc1 (stereo not given)
active: Potency [10] 33.5 µM | Potency [12] 1.38 µM | Potency [13] 4.9 µM
inactive: outcome [1] | outcome [16] | outcome [3] | outcome [4] | outcome [5] | outcome [6] | Potency [7] | outcome [8] | outcome [9] | Potency [14] | Potency [17]

CSc1cnccn1
inactive: outcome [1] | outcome [2] | outcome [3] | outcome [4] | outcome [5] | outcome [6] | Potency [7] | outcome [8] | outcome [9] | Potency [10] | Potency [11] | Potency [12] | Potency [13] | Potency [17] | Potency [15]

CC(C)=CCC[C@@](C)(O)[C@H]1CC=C(C)CC1
active: Potency [10] 29.8 µM | Potency [12] 8.71 µM | Potency [13] 17.4 µM
inactive: outcome [1] | outcome [16] | outcome [5] | outcome [6] | Potency [7] | outcome [8] | outcome [9] | max activation [18] 1.39% | Potency [19] | Potency [11]

CCCCSCCCC
inactive: outcome [1] | outcome [16] | outcome [3] | outcome [4] | outcome [5] | Potency [7] | outcome [8] | outcome [9] | Potency [10] | Potency [11] | Potency [14] | Potency [15]
active: Potency [12] 79.6 µM

C[Si]1(C)O[Si](C)(C)O[Si](C)(C)O[Si](C)(C)O[Si](C)(C)O1
inactive: outcome [1] | outcome [16] | outcome [3] | outcome [4] | outcome [5] | Potency [7] | outcome [8] | outcome [9] | Potency [10] | Potency [11] | Potency [12] | Potency [13] | Potency [17] | Potency [15]

O=C1OCCO1
active: Potency [14] 42.2 µM
inactive: outcome [1] | outcome [16] | outcome [3] | outcome [4] | outcome [5] | outcome [6] | Potency [7] | outcome [8] | outcome [9] | Potency [10] | Potency [11] | Potency [13] | Potency [15]

CCC(C)C(=O)OCCc1ccccc1 (stereo not given)
inactive: outcome [1] | outcome [16] | outcome [3] | outcome [4] | outcome [5] | outcome [6] | Potency [7] | outcome [8] | outcome [9] | Potency [10] | Potency [12] | Potency [14] | Potency [17] | Potency [15]

NCc1ccc(S(N)(=O)=O)cc1
inactive: outcome [1] | outcome [16] | outcome [4] | outcome [5] | Potency [7] | outcome [8] | outcome [9] | Potency [10] | max activation [18] -0.0614% | Potency [19] | Potency [11] | Potency [14] | Potency [17] | Potency [15]

CN(C)CC/C=C1/c2ccccc2COc2ccc(CC(=O)O)cc21
inactive: outcome [1] | outcome [16] | outcome [3] | outcome [4] | outcome [5] | outcome [8] | outcome [9] | Potency [10] | max activation [18] -3.17% | Potency [19] | Potency [12] | Potency [13] | Potency [14] | Potency [17] | Potency [15]

CC12CCC(C1)C(C)(C)C2O (stereo not given)
inactive: outcome [1] | outcome [16] | outcome [3] | outcome [4] | outcome [5] | outcome [6] | Potency [7] | outcome [8] | outcome [9] | Potency [10] | Potency [13] | Potency [17] | Potency [15]

C/C=C(\C)C(=O)OCCc1ccccc1
active: Potency [12] 39.9 µM | Potency [14] 39.9 µM
inactive: outcome [1] | outcome [16] | outcome [4] | outcome [5] | outcome [6] | Potency [7] | outcome [9] | Potency [10] | Potency [11] | Potency [17] | Potency [15]

CC1=C(C(=O)O)N2C(=O)[C@@H](NC(=O)[C@H](N)c3ccccc3)[C@H]2SC1
inactive: outcome [1] | outcome [16] | outcome [3] | outcome [4] | outcome [5] | Potency [7] | outcome [8] | outcome [9] | Potency [10] | max activation [18] -2.36%

COc1cc2c(cc1OC)C(=O)C(CC1CCN(Cc3ccccc3)CC1)C2 (stereo not given)
inactive: outcome [1] | outcome [2] | outcome [4] | outcome [6] | Potency [7] | outcome [9] | Potency [10] | max activation [18] -1.76%

CC(C)C1OCCN1CCOC(=O)NCCCCCCNC(=O)OCCN1CCOC1C(C)C (stereo not given)
active: Potency [10] 34.4 µM | Potency [11] 63.3 µM | Potency [12] 35.6 µM | Potency [15] 10 µM
inactive: outcome [1] | outcome [3] | outcome [4] | outcome [5] | outcome [6] | Potency [7] | outcome [9] | Potency [17]
